Data published in PubChem BioAssay.
Values without a mark were called inactive. A call without a number means that no potency is given here. For some of these results: Potency and affinity values are given separately. The source made the active and inactive calls. Unless noted, the rule behind the calls is not given here.

Experiments:
[1] = antimalarial activity against Dd2 strain (AID 2302;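 active = growth inhibition above 50% at the single 2 µM test dose, taken to imply half-maximal potency below 2 µM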); conditions: P. falciparum Dd2 in RBCs, LDH growth readout, 72 h; at 2 µM; hits give high values
[2] = human hepatoma cell viability loss – ATP luminescence, cytotoxicity control for P. falciparum antimalarial project, primary screen (AID 2303;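 active = inhibition above 50%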); conditions: HepG2 viability, 24-48 h, at 10 µM, hits give high values
[3] = molecular target: L-lactate dehydrogenase (Plasmodium falciparum (isolate CDC / Honduras)) (UniProt Q27743); assay: PfLDH activity inhibition – cell lysate, 3D7 strain, counter-screen for P. falciparum growth inhibition project (AID 2304); conditions: P. falciparum 3D7 crude extract, LDH APAD/NBT absorbance; at 2 µM; hits give high values
Sequence of L-lactate dehydrogenase (Plasmodium falciparum (isolate CDC / Honduras)) (Q27743 whole entry, looked up): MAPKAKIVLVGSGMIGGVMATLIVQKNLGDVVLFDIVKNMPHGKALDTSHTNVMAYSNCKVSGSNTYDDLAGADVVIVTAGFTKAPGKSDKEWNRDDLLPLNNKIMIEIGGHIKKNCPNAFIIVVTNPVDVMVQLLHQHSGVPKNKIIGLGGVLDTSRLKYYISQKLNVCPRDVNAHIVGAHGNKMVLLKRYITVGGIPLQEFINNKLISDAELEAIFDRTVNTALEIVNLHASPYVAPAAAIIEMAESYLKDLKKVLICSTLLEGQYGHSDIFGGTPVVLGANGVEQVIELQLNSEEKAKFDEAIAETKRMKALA

[4] = inhibition of 3D7 malaria parasite growth – strain 3D7 (AID 2306); conditions: P. falciparum 3D7 erythrocytic growth, LDH absorbance, 72 h; at 2 µM; hits give high values
[5] = molecular target: Calcium-dependent protein kinase 1 (Plasmodium falciparum (isolate 3D7)) (UniProt P62344); assay: PfCDPK1 kinase inhibitors, biochemical, TCAMS library (AID 1159585; cut-off not given, nearly all actives have IC50 up to about 0.98 µM;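 note: inhibitors leave more ATP so luminescence rises with inhibition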); conditions: recombinant PfCDPK1, Kinase-Glo ATP depletion luminescence
Sequence of Calcium-dependent protein kinase 1 (Plasmodium falciparum (isolate 3D7)) (P62344 whole entry, looked up): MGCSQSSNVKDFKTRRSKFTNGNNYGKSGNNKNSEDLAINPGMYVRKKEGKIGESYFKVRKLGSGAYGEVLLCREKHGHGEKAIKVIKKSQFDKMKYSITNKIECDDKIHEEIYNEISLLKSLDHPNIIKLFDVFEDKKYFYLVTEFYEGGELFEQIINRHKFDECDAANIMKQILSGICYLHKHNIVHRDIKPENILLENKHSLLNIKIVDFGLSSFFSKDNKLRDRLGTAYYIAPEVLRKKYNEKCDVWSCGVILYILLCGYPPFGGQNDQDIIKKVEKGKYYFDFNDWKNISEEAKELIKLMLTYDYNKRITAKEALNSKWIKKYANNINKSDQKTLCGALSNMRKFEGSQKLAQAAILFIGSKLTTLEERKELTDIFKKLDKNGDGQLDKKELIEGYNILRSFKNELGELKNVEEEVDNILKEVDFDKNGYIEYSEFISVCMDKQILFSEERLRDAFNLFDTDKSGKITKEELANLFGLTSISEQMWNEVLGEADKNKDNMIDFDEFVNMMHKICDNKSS

[6] = molecular target: Plasmodium falciparum protein kinase 6 (PK6, PF3D7_1337100) (UniProt Q8IDW1); assay: PfPK6 kinase inhibitors, biochemical, TCAMS library (AID 1159586); conditions: recombinant PfPK6, Kinase-Glo ATP depletion luminescence
Sequence of Plasmodium falciparum protein kinase 6 (PK6, PF3D7_1337100) (Q8IDW1 1-305): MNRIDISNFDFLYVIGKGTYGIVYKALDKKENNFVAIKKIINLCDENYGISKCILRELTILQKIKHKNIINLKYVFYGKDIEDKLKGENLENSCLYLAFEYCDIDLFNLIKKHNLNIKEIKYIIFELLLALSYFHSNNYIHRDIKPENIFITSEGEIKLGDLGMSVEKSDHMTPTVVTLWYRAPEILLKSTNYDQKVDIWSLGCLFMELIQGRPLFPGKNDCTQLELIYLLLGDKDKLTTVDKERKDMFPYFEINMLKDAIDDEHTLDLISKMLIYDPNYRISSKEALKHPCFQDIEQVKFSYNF

[7] = molecular target: Protein kinase 7 (PK7), Plasmodium falciparum 3D7 (PF3D7_0213400) (UniProt Q7YTF7); assay: inhibition of Plasmodium PK7 catalytic activity – biochemical, TCAMS antimalarial set, Kinase-Glo luminescence (AID 1159587); conditions: recombinant PfPK7, Kinase-Glo ATP depletion luminescence
Sequence of Protein kinase 7 (PK7), Plasmodium falciparum 3D7 (PF3D7_0213400) (Q7YTF7 1-343): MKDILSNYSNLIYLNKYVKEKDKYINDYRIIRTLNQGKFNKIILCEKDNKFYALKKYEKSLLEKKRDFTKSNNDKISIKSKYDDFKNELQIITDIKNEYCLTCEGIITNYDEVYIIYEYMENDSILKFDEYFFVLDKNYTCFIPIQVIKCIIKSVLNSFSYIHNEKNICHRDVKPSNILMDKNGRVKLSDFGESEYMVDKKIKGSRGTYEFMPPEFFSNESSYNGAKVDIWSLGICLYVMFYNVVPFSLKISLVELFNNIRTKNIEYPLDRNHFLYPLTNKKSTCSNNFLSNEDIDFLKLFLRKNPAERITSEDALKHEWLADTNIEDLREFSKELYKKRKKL

[8] = molecular target: Calcium-dependent protein kinase 4 (Plasmodium falciparum (isolate 3D7)) (UniProt Q8IBS5); assay: PfCDPK4 kinase inhibitors, biochemical, TCAMS library (AID 1159588; cut-off not given, nearly all actives have IC50 up to about 0.91 µM); conditions: recombinant PfCDPK4, Kinase-Glo ATP depletion luminescence
Sequence of Calcium-dependent protein kinase 4 (Plasmodium falciparum (isolate 3D7)) (Q8IBS5 whole entry, looked up): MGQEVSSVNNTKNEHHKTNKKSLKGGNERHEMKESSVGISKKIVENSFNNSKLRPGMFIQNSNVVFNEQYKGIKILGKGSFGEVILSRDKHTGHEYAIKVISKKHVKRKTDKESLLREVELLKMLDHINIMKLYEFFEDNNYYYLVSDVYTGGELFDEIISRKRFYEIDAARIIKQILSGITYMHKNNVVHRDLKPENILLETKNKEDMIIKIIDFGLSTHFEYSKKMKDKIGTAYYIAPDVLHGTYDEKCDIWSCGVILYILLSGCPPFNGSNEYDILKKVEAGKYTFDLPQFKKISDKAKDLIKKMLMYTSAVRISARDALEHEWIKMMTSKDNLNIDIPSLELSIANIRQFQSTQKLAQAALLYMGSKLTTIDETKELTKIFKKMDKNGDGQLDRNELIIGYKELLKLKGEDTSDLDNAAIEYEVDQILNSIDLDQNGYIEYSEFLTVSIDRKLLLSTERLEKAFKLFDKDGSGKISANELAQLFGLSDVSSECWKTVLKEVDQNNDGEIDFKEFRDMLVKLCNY

Structure (SMILES)	growth inhibition [1]	inhibition [2]	inhibition [3]	growth inhibition [4]	outcome [5]	outcome [6]	outcome [7]	outcome [8]
O=C(Cn1cc(C(F)(F)F)cc(Cl)c1=O)N1CCN(S(=O)(=O)c2ccc(Cl)cc2)CC1	69% (active)	14%	0%	99% (active)	inactive	inactive	inactive	inactive
CNC(=O)C(C)N(c1ccc(Cl)cc1)c1nc(C(C)(C)C)cs1 (stereo not drawn)	98% (active)	0%	7%	99% (active)	inactive	inactive	inactive	inactive
Cc1nnsc1C(=O)Nc1cccc(-c2ccc(-c3nc4c(C)cccc4[nH]3)s2)c1	44%	46%	4%	100% (active)	inactive	inactive	inactive	inactive
COc1ccc(Nc2nccc(N3CCC(NS(=O)(=O)c4ccc(NC(C)=O)cc4)C3)n2)cc1 (stereo not drawn)	16%	3%	-2%	100% (active)	inactive	inactive	inactive	inactive
O=C(Nc1ccc(C(=O)OC[C@@H]2CCCN3CCCC[C@H]23)cc1)c1ccc(Cl)c(Cl)c1	37%	20%	0%	99% (active)	inactive	inactive	inactive	inactive
CN(C)[C@@H]1C(=O)C(C(N)=O)=C(O)[C@@]2(O)C(=O)C3=C(O)c4c(O)ccc(C#Cc5ccccn5)c4C[C@H]3C[C@@H]12	75% (active)	17%	-6%	92% (active)	inactive	inactive	inactive	inactive
O=C(CCCCCNC(=O)c1ccc(O)c(-c2ccc(Cl)c(Cl)c2)c1)NCc1cccc(C(F)(F)F)c1	10%	2%	2%	92% (active)	inactive	inactive	inactive	inactive
CC(C)[C@@H]1c2ccc(O)cc2C[C@H]2C(=O)N(C3CCCCC3)C(=O)N21	88% (active)	2%	0%	95% (active)	inactive	inactive	inactive	inactive
Oc1ccc(-c2nc3c4cc(I)ccc4c4ccc(I)cc4c3[nH]2)cc1	51% (active)	-3%	2%	98% (active)	inactive	inactive	inactive	inactive
CN(C)CCCOc1cccc(CCNCc2cccc(Oc3ccc(Cl)cc3)c2)c1	67% (active)	72% (active)	-3%	93% (active)	inactive	inactive	inactive	inactive
NC(Cc1cccc(I)c1)C(=O)NCC1CCCO1 (stereo not drawn)	50% (active)	52% (active)	1%	98% (active)	inactive	inactive	inactive	inactive
Cc1ccc(Cn2nc(N3CCNCC3)ccc2=O)cc1NC(=O)Nc1ccc(-c2ccccc2)cc1	20%	46%	-1%	94% (active)	inactive	inactive	inactive	inactive
COc1cc(Cc2c(C)nc3nc(N)nc(N)c3c2C)c(Br)c(OC)c1OC	-2%	44%	0%	93% (active)	inactive	inactive	inactive	inactive
CCCNCc1ccc(-c2ccc(CN(CCOC)C(=O)[C@H]3CCCO3)cc2)nc1	6%	1%	-3%	98% (active)	inactive	inactive	inactive	inactive
O=C(NCC1CCC(C(=O)NCCc2ccc(Cl)c(Cl)c2)CC1)c1ccc(O)c(-c2ccc(Cl)c(Cl)c2)c1 (stereo not drawn)	12%	-5%	-1%	94% (active)	inactive	inactive	inactive	inactive
CCCCCCCCN1CCCN(C(=O)c2cccc(NC(=O)Nc3ccc4ccccc4c3)c2)CC1	39%	39%	1%	97% (active)	inactive	inactive	inactive	inactive
Cc1cc(N(C)C)nc(Nc2ccc(NC(=O)c3cccc(F)c3)cc2)n1	62% (active)	-8%	4%	100% (active)	inactive	inactive	inactive	inactive
COc1ccc(Nc2ncc3c(-c4cccc(NC(=O)Cc5cccc(F)c5)c4)c[nH]c3n2)cc1OC	68% (active)	24%	2%	101% (active)	inactive	inactive	inactive	inactive
CON=C1CCC(Cn2ccnc2)(c2ccc(Cl)cc2Cl)CC1 (stereo not drawn)	56% (active)	7%	-5%	100% (active)	inactive	inactive	inactive	inactive
CC1CCCCN1CCCNC(=O)c1cccc(-c2cc3cc(Cl)c(Cl)cc3[nH]2)c1 (stereo not drawn)	7%	22%	-2%	94% (active)	inactive	inactive	inactive	inactive
COc1ccc(OCC(=O)Nc2nc(-c3ccc(OC)cc3)c(C)s2)cc1	87% (active)	-3%	-6%	100% (active)	inactive	inactive	inactive	inactive

Structure (SMILES)	growth inhibition [1]	inhibition [2]	inhibition [3]	growth inhibition [4]	outcome [5]	outcome [6]	outcome [7]	outcome [8]
CCN(CC)c1ccc(C(c2ccc(N(CC)CC)cc2)c2cccc([N+](=O)[O-])c2)cc1	68% (active)	39%	-1%	91% (active)	inactive	inactive	inactive	inactive
O=C1C(c2ccccc2)=C(Nc2cccc([N+](=O)[O-])c2)c2ccccc21	88% (active)	-3%	1%	88% (active)	inactive	inactive	inactive	inactive
CCCCCCOc1ccc(C(=O)N[C@H]2CCN(CCCCCNC(=O)/C=C/c3ccc(Cl)c(Cl)c3)C2)cc1	25%	10%	-5%	99% (active)	inactive	inactive	inactive	inactive
CN1CCC(NCc2cccc(-c3ccc(S(=O)(=O)NCc4ccccc4)c(F)c3)c2)CC1	99% (active)	94% (active)	-8%	99% (active)	inactive	inactive	inactive	inactive
O=C(Cn1c(CCc2cccc(F)c2F)cc(=O)c2ccccc21)N(Cc1ccc(-c2ccc(C(F)(F)F)cc2)cc1)C1CCN(CCO)CC1	84% (active)	82% (active)	0%	91% (active)	inactive	inactive	inactive	inactive
Cc1sc2nc(CSc3ccccc3)nc(N3CCN(CC(=O)NC4CC4)CC3)c2c1C	95% (active)	2%	1%	96% (active)	inactive	inactive	inactive	inactive
Cc1cccc(CN2CCC(Oc3ccc(NC(=O)c4cccs4)cc3Cl)CC2)n1	88% (active)	27%	7%	86% (active)	inactive	inactive	inactive	inactive
Cc1noc(-c2ccc3c(c2)CCN(CCC2CCC(NC(=O)/C=C/c4cccc(Cl)c4)CC2)CC3)n1 (stereo not drawn)	24%	37%	4%	86% (active)	inactive	inactive	inactive	inactive
Cc1cccc(-c2nc3cc(NC(=O)c4ccc([N+](=O)[O-])o4)ccc3o2)c1	73% (active)	8%	4%	94% (active)	inactive	inactive	inactive	inactive
COc1cc2c(cc1C(F)(F)F)N(C(=O)Nc1cc(F)cc(-c3cccnn3)c1)CC2	34%	21%	6%	90% (active)	inactive	inactive	inactive	inactive
Cc1ccc(NC(=O)c2ccnc(N3CCN(c4ccncc4)CC3)c2)cc1F	12%	43%	-2%	94% (active)	inactive	inactive	inactive	inactive
O=C(Nc1ccc(Cn2nc(Cl)c(N3CCNCC3)cc2=O)cc1)Nc1ccc(-c2ccccc2)cc1	49%	99% (active)	-3%	97% (active)	inactive	inactive	inactive	inactive
Cc1ccccc1CNC(=O)Nc1cccc(-c2csc(N=C(N)N)n2)c1	14%	2%	-2%	99% (active)	inactive	inactive	inactive	inactive
O=C(O)c1ccc(OCOCOc2ccc(C(=O)O)c(O)c2)cc1O	0%	-2%	6%	99% (active)	inactive	inactive	inactive	inactive
CCOc1cc(C(=O)Nc2cccnc2)cc(Br)c1OCCC(C)C	51% (active)	4%	1%	88% (active)	inactive	inactive	inactive	inactive
N#Cc1ccc(-c2ccc(C(=O)NC3CCN(CCN4CCC(c5cn(CCOC6CCCCO6)c6ccccc56)CC4)CC3)cc2)cc1 (stereo not drawn)	86% (active)	48%	2%	99% (active)	inactive	inactive	inactive	inactive
CC(C)C[C@H](NC(=O)c1ccc(F)cc1)C(=O)N[C@H](/C=N/NC(=O)c1ccccc1)CCc1ccccc1	61% (active)	1%	-2%	92% (active)	inactive	inactive	inactive	inactive
COc1ccc2nc(/C=C/c3cccc4ccc(C)nc34)[nH]c2c1	77% (active)	25%	-1%	98% (active)	inactive	inactive	inactive	inactive
N#Cc1cccc(Nc2nccc(NCC(O)c3ccc(C(F)(F)F)cc3)n2)c1 (stereo not drawn)	98% (active)	23%	4%	102% (active)	inactive	inactive	inactive	inactive
Fc1cc(Cl)ccc1Nc1ccnc2cc(-c3ccc(CN4CCSCC4)o3)ccc12	99% (active)	17%	0%	100% (active)	inactive	inactive	inactive	inactive
